CSC inhib – cancer stem cell inhibition; cancer stem cell-like cells viability, luminescence; inhibition, % at 7.5 µM; 300,000 compounds, 1.1% hits; in the data active = inhibition above about 75%; inconclusive = no clear call, values can overlap the other calls; tested in HMLE shEcad cells
Mdm2 MdmX PPI – disrupts the human Mdm2-MdmX interaction. SaOS-2 split-luciferase Mdm2/MdmX complementation, luminescence. inhibition, % at 8 µM. 330,000 compounds, 3% hits;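 active = inhibition of at least 50% at 8 µM in the primary screen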
Beta cell apopt – blocks beta cell apoptosis; INS-1E cytokine-induced death, ATP luminescence, 48 h; percent of positive-control rescue, neutral wells zero; protection from apoptosis, % (concentration not given with the values); 300,000 compounds, 0.8% hits; AID 435005;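 active = Every replicate reaches about 75%, or at least half do and their mean reaches it too, limit read from the data; inconclusive = At least half of replicates reach the limit but their mean does not; inactive = Under half of replicates reach the limit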;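 note: 0% = cytokine-treated negative control wells and 100% = positive control rescue; higher means more ATP so stronger rescue from cytokine killing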
aSyn UTR inh – MLPCN primary screen, SNCA 5' untranslated region; alpha-synuclein 5'UTR reporter, inhibitor activity; inhibition, % (tested at 7.5 µM); 300,000 compounds, 0.82% hits; in the data active = inhibition above about 60%; inconclusive = no clear call, values can overlap the other calls;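 note: H4 neuroglioblastoma cells stably carrying SNCA 5'UTR luciferase fusion; 0% = DMSO wells and 100% = positive control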
Bfl-1 A1 inh – inhibitors of the anti-apoptotic protein A1, read as caspase activation | AID 2462 | MEF A1-2A-BIM cells, Caspase-Glo 3/7 luminescence, 3 h; percent of clofoctol response, vehicle zero | 330,000 compounds, 0.066% hits | caspase activation, % (concentration not given with the values);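 active = over half of replicate activation scores above 10%, or exactly half above 10 with the replicate mean above 10; inconclusive = replicate mean below 10 yet half the replicates above 10; inactive = over half of replicates below 10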
Mdm2 MdmX conf – human Mdm2/MdmX binding inhibition, confirmed. shares compounds with Mdm2 MdmX PPI. luminescent assay. inhibition, % at 8 µM. 10,000 compounds, 55% hits; in the data active = inhibition above about 40%
FLuc counter – counter-screen for Mdm2/MdmX inhibitors: full-length luciferase | shares compounds with Mdm2 MdmX PPI | SaOS-2 full-length luciferase counterscreen, luminescence | inhibition, % at 8 µM | 6,200 compounds, 77% hits | AID 504607;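 active = mean inhibition at 8 µM reaching about 37%, which flags the compound as non-specific, limit read from the data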;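 note: p53-null SaOS-2 cells with luciferase driven by a doxycycline-inducible promoter; compound on cells about two nights before reading with doxycycline added after day one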
* hit, by the source's call; ? = inconclusive; . = no result shown. The list is not random: actives were taken first. Their share in the collection is about 4.1%.

SMILES | CSC inhib | Mdm2 MdmX PPI | Beta cell apopt | aSyn UTR inh | Bfl-1 A1 inh | Mdm2 MdmX conf | FLuc counter
Cc1nn(Cc2ccc(Cl)cc2Cl)c(C)c1NC(=O)c1sc2ccccc2c1Cl | 7 | 28 | -2 | 8 | -1 | . | .
CC(Sc1nnnn1C)C(=O)Nc1cc(S(=O)(=O)N2CCCCC2)ccc1Cl (centres undefined) | -10 | -5 | 1 | . | 1 | . | .
CCN1CCN(Cc2c(O)ccc3c2O/C(=C\C=C\c2ccccc2)C3=O)CC1 | 7 | 96* | 5 | -33 | 1 | 59* | 37*
CC(C)(C)NC(=S)N/N=C/c1c(Cl)cccc1Cl | 0 | 13 | 1 | 20 | -1 | . | .
C=Cc1ncc(OC)c2c1[nH]c1ccccc12 | 40 | 100* | 50 | 50 | 0 | 59* | 22
Cc1cc(C)n(-c2nc(SCC(=O)O)c3c4c(sc3n2)COC(C)(C)C4)n1 | 12 | 8 | 9 | 6 | 1 | . | .
Cc1cc2nc(/N=C(\N)NC(=O)C(C)C)nc(C)c2cc1C | 24 | 56* | 4 | 29 | 0 | 38 | 84*
NC(=O)c1nsc(C(=O)N(c2ccccc2F)C(C(=O)NCc2ccc(F)cc2)c2ccc(O)cc2)c1N (centres undefined) | . | 65* | 10 | 22 | 0 | 63* | 81*
COc1cccc(CN2CC(C(=O)N3CCCO3)CCC2=O)c1 (centres undefined) | -3 | 12 | -3 | -7 | 0 | . | .
CN(C)/C=C/C(=O)c1ccc2noc(-c3cccc(F)c3)c2c1 | 1 | 53* | -5 | -27 | 2 | 26 | .
CC(=O)O[C@H]1[C@H](O)[C@H](Oc2c(O)c(C)c3c4c2[C@@H](C)CC[C@@H]4[C@@H](C)C[C@H]3C=C(C)C)O[C@@H](C)[C@H]1O | . | 74* | . | . | . | -5 | .
COc1ccc(S(=O)(=O)N2CCCCC2)cc1NC(=O)c1ccc(N2CCCC2=O)cc1 | . | -16 | 5 | . | 1 | . | .
O=C(c1cccc(Br)c1)N1CCN(S(=O)(=O)N2CCCCC2)CC1 | . | -13 | . | 15 | . | . | .
Cc1ccc(CNC(=O)CCCc2ccccc2)cc1 | -3 | 0 | -4 | -15 | 0 | . | .
CC(=O)Nc1ccc(S(=O)(=O)N[C@@H](C)C(=O)OCC(=O)c2ccc(C)cc2)cc1 | -9 | -7 | 3 | . | -1 | . | .
Cc1ccc(C)c(OCc2cc(C(=O)NC3CCOC(C)(C)C3)no2)c1 (centres undefined) | 1 | -33 | -2 | -58 | -2 | . | .
Cc1cc(N2CCN(Cc3nc(-c4ccc(Cl)cc4)oc3C)CC2)cc(C)n1 | 38 | 64* | 23 | -5 | -1 | 39 | 68*
Cc1cc(OC(=O)c2ccc(Cl)cc2Cl)c([N+](=O)[O-])c(=O)[nH]1 | -8 | 30 | -2 | 7 | 0 | . | .
Cc1cnc(=O)[nH]c1SCC(=O)Nc1nccs1 | -11 | 36 | -4 | 5 | 0 | . | .
O=C1CCNc2cc3ccccc3cc21 | 23 | 65* | -11 | 78* | 0 | 61* | 49*
CSc1c(CC(=O)Nc2ccc(F)cc2)n(Cc2ccccc2)c2ccccc12 | 1 | 86* | 4 | -29 | 1 | 18 | .
O=C(NCCCN1CCCCCC1)c1ccc2c(Cl)c3c(nc2c1)CCCC3 | 31 | 59* | 4 | -25 | 0 | 21 | .
CC(Sc1ncnc2sc(-c3ccccc3)cc12)C(=O)NCC1CCCO1 (centres undefined) | 30 | 67* | -1 | -16 | -1 | 59* | 91*
S=c1[nH]nc(-c2cc(-c3ccccc3)n[nH]2)n1/N=C/C(Br)=C/c1ccccc1 | 83* | 100* | ? | -42 | 0 | 84* | 24
O=S(=O)([N-]c1nc2ccccc2nc1-[n+]1ccc(CCCc2ccccc2)cc1)c1cccs1 | 11 | -20 | 0 | -7 | 0 | . | .
CCN(CC)c1ccc(/C=N/Nc2nc(C)cc(=O)[nH]2)c(O)c1 | 17 | 64* | 61 | 95* | 0 | 80* | 22
C/C=C/COC(=O)c1[nH]c2c(c1C)C(=O)CC(c1ccco1)C2 (centres undefined) | 63 | 65* | 31 | 67* | 0 | 56* | 73*
Cc1ccc(N(CC(=O)NC2CCCCC2)S(=O)(=O)c2cccs2)cc1 | -6 | 66* | -4 | 5 | 0 | 12 | .
O=C(Cn1c(=O)oc2cc(S(=O)(=O)N3CCCCC3)ccc21)N1CCc2ccccc21 | -9 | 59* | 6 | 16 | 0 | 0 | .
